Experimental data taken from the supplement of paper PMC6992640.

What was measured:
Test in all cases: cell viability of combination (% of vehicle); higher = less cytotoxic
Conditions in all cases: 1 µM; 72 h; partner dose: 10 nM
HCI01 = system: HCI01 (cells of a triple-negative basal-like breast cancer xenograft)
Procedure: (§1)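 PDX cells were treated for 72 h with each drug at 1 µM plus carfilzomib (10 nM; 100 nM for WHIM2). Luciferase viability is expressed as percent of vehicle.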

UCD52 = system: UCD52 (cells of a triple-negative basal-like breast cancer xenograft)
Procedure: as §1

WHIM30 = system: WHIM30 (cells of a triple-negative basal-like breast cancer xenograft)
Procedure: as §1

SMILES	cell viability of combination (HCI01)	cell viability of combination (UCD52)	cell viability of combination (WHIM30)
CC(O)C(=O)O.CCOc1ccc2nc3cc(N)ccc3c(N)c2c1.O [Ethacridine lactate monohydrate] + CC(C)C[C@H](NC(=O)[C@H](CCc1ccccc1)NC(=O)CN1CCOCC1)C(=O)N[C@@H](Cc1ccccc1)C(=O)N[C@@H](CC(C)C)C(=O)[C@@]1(C)CO1 [Carfilzomib]	74.3	66.7	
COc1cc2c(Nc3ccc(Br)cc3F)ncnc2cc1OCC1CCN(C)CC1 [Vandetanib (ZD6474)] + CC(C)C[C@H](NC(=O)[C@H](CCc1ccccc1)NC(=O)CN1CCOCC1)C(=O)N[C@@H](Cc1ccccc1)C(=O)N[C@@H](CC(C)C)C(=O)[C@@]1(C)CO1 [Carfilzomib]	64.1	39.4	15.1
CNCCCC12CCC(c3ccccc31)c1ccccc12.Cl [Maprotiline HCl] + CC(C)C[C@H](NC(=O)[C@H](CCc1ccccc1)NC(=O)CN1CCOCC1)C(=O)N[C@@H](Cc1ccccc1)C(=O)N[C@@H](CC(C)C)C(=O)[C@@]1(C)CO1 [Carfilzomib]	76.5	55.5	
Cc1cn(-c2cc(NC(=O)c3ccc(C)c(Nc4nccc(-c5cccnc5)n4)c3)cc(C(F)(F)F)c2)cn1 [Nilotinib(AMN-107)] + CC(C)C[C@H](NC(=O)[C@H](CCc1ccccc1)NC(=O)CN1CCOCC1)C(=O)N[C@@H](Cc1ccccc1)C(=O)N[C@@H](CC(C)C)C(=O)[C@@]1(C)CO1 [Carfilzomib]	69.1	45.7	
Cc1nc(Nc2ncc(C(=O)Nc3c(C)cccc3Cl)s2)cc(N2CCN(CCO)CC2)n1 + CC(C)C[C@H](NC(=O)[C@H](CCc1ccccc1)NC(=O)CN1CCOCC1)C(=O)N[C@@H](Cc1ccccc1)C(=O)N[C@@H](CC(C)C)C(=O)[C@@]1(C)CO1 [Carfilzomib]	61.3	32.4	26.6
C[C@H]1O[C@@H](O[C@H]2[C@@H](O)C[C@H](O[C@H]3[C@@H](O)C[C@H](O[C@H]4CC[C@@]5(C)[C@H](CC[C@@H]6[C@@H]5C[C@@H](O)[C@]5(C)[C@@H](C7=CC(=O)OC7)CC[C@]65O)C4)O[C@@H]3C)O[C@@H]2C)C[C@H](O)[C@@H]1O [Digoxin] + CC(C)C[C@H](NC(=O)[C@H](CCc1ccccc1)NC(=O)CN1CCOCC1)C(=O)N[C@@H](Cc1ccccc1)C(=O)N[C@@H](CC(C)C)C(=O)[C@@]1(C)CO1 [Carfilzomib]	40.7	16.9	4.55
CCCCCCCCCCCC1=C(O)C(=O)C=C(O)C1=O [Embelin] + CC(C)C[C@H](NC(=O)[C@H](CCc1ccccc1)NC(=O)CN1CCOCC1)C(=O)N[C@@H](Cc1ccccc1)C(=O)N[C@@H](CC(C)C)C(=O)[C@@]1(C)CO1 [Carfilzomib]	71.1	55.5	
CCOC(=O)C1=C(COCCN)NC(C)=C(C(=O)OC)C1c1ccccc1Cl (stereo not given) [Amlodipine] + CC(C)C[C@H](NC(=O)[C@H](CCc1ccccc1)NC(=O)CN1CCOCC1)C(=O)N[C@@H](Cc1ccccc1)C(=O)N[C@@H](CC(C)C)C(=O)[C@@]1(C)CO1 [Carfilzomib]	113	62.5	
COc1cc2c(Oc3ccc4[nH]c(C)cc4c3F)ncnc2cc1OCCCN1CCCC1 [Cediranib (AZD217)] + CC(C)C[C@H](NC(=O)[C@H](CCc1ccccc1)NC(=O)CN1CCOCC1)C(=O)N[C@@H](Cc1ccccc1)C(=O)N[C@@H](CC(C)C)C(=O)[C@@]1(C)CO1 [Carfilzomib]	80.6	31.6	11.6
N.N.O=C([O-])C1(C(=O)[O-])CCC1.[Pt+2] [Carboplatin] + CC(C)C[C@H](NC(=O)[C@H](CCc1ccccc1)NC(=O)CN1CCOCC1)C(=O)N[C@@H](Cc1ccccc1)C(=O)N[C@@H](CC(C)C)C(=O)[C@@]1(C)CO1 [Carfilzomib]	81.2	70.6	
C#Cc1cccc(Nc2ncnc3cc(OCCOC)c(OCCOC)cc23)c1.Cl [Erlotinib Hydrochloride] + CC(C)C[C@H](NC(=O)[C@H](CCc1ccccc1)NC(=O)CN1CCOCC1)C(=O)N[C@@H](Cc1ccccc1)C(=O)N[C@@H](CC(C)C)C(=O)[C@@]1(C)CO1 [Carfilzomib]	62.6	57.4	
Nc1c(CC(=O)[O-])cccc1C(=O)c1ccccc1.O.[Na+] [Amfenac Sodium Monohydrate] + CC(C)C[C@H](NC(=O)[C@H](CCc1ccccc1)NC(=O)CN1CCOCC1)C(=O)N[C@@H](Cc1ccccc1)C(=O)N[C@@H](CC(C)C)C(=O)[C@@]1(C)CO1 [Carfilzomib]	76.5	66.3	
CNCCC(Oc1ccc(C(F)(F)F)cc1)c1ccccc1.Cl (stereo not given) [Fluoxetine HCl] + CC(C)C[C@H](NC(=O)[C@H](CCc1ccccc1)NC(=O)CN1CCOCC1)C(=O)N[C@@H](Cc1ccccc1)C(=O)N[C@@H](CC(C)C)C(=O)[C@@]1(C)CO1 [Carfilzomib]	72.4	52.6	16.3
CC[C@@]1(O)C(=O)OCc2c1cc1n(c2=O)Cc2cc3c(CN(C)C)c(O)ccc3nc2-1.Cl [Topotecan HCl] + CC(C)C[C@H](NC(=O)[C@H](CCc1ccccc1)NC(=O)CN1CCOCC1)C(=O)N[C@@H](Cc1ccccc1)C(=O)N[C@@H](CC(C)C)C(=O)[C@@]1(C)CO1 [Carfilzomib]	55.9	54.7	
CC1(COc2ccc3c(c2)ncn3-c2ccc3cccc(N4CCC(N)CC4)c3n2)COC1 + CC(C)C[C@H](NC(=O)[C@H](CCc1ccccc1)NC(=O)CN1CCOCC1)C(=O)N[C@@H](Cc1ccccc1)C(=O)N[C@@H](CC(C)C)C(=O)[C@@]1(C)CO1 [Carfilzomib]	102	135	
CC(C)C[C@H](NC(=O)[C@H](Cc1ccccc1)NC(=O)c1cnccn1)B(O)O [Bortezomib] + CC(C)C[C@H](NC(=O)[C@H](CCc1ccccc1)NC(=O)CN1CCOCC1)C(=O)N[C@@H](Cc1ccccc1)C(=O)N[C@@H](CC(C)C)C(=O)[C@@]1(C)CO1 [Carfilzomib]	28.8	15.5	
CCOC(=O)C1=C(COCCN)NC(C)=C(C(=O)OC)C1c1ccccc1Cl.O=S(=O)(O)c1ccccc1 (stereo not given) [Amlodipine Besylate] + CC(C)C[C@H](NC(=O)[C@H](CCc1ccccc1)NC(=O)CN1CCOCC1)C(=O)N[C@@H](Cc1ccccc1)C(=O)N[C@@H](CC(C)C)C(=O)[C@@]1(C)CO1 [Carfilzomib]	97.1	64.8	16.5
CC(C)c1nc(N(C)S(C)(=O)=O)nc(-c2ccc(F)cc2)c1C=CC(O)CC(O)CC(=O)[O-].CC(C)c1nc(N(C)S(C)(=O)=O)nc(-c2ccc(F)cc2)c1C=CC(O)CC(O)CC(=O)[O-].[Ca+2] (stereo not given) [Rosuvastatin Calcium] + CC(C)C[C@H](NC(=O)[C@H](CCc1ccccc1)NC(=O)CN1CCOCC1)C(=O)N[C@@H](Cc1ccccc1)C(=O)N[C@@H](CC(C)C)C(=O)[C@@]1(C)CO1 [Carfilzomib]	80.8	67.7	19.6
CC(Oc1cc(-c2cnn(C3CCNCC3)c2)cnc1N)c1c(Cl)ccc(F)c1Cl [(R)-Crizotinib] + CC(C)C[C@H](NC(=O)[C@H](CCc1ccccc1)NC(=O)CN1CCOCC1)C(=O)N[C@@H](Cc1ccccc1)C(=O)N[C@@H](CC(C)C)C(=O)[C@@]1(C)CO1 [Carfilzomib]	146	49.1	
CC[C@@H]1/C=C(\C)C[C@H](C)C[C@H](OC)[C@H]2O[C@@](O)(C(=O)C(=O)N3CCCC[C@H]3C(=O)O[C@H](/C(C)=C/[C@@H]3CC[C@H](Cl)[C@H](OC)C3)[C@H](C)[C@@H](O)CC1=O)[C@H](C)C[C@@H]2OC [Pimecrolimus] + CC(C)C[C@H](NC(=O)[C@H](CCc1ccccc1)NC(=O)CN1CCOCC1)C(=O)N[C@@H](Cc1ccccc1)C(=O)N[C@@H](CC(C)C)C(=O)[C@@]1(C)CO1 [Carfilzomib]	95.7	49.2	11.7
C=C(c1ccc(C(=O)O)cc1)c1cc2c(cc1C)C(C)(C)CCC2(C)C [Bexarotene] + CC(C)C[C@H](NC(=O)[C@H](CCc1ccccc1)NC(=O)CN1CCOCC1)C(=O)N[C@@H](Cc1ccccc1)C(=O)N[C@@H](CC(C)C)C(=O)[C@@]1(C)CO1 [Carfilzomib]	71.8	79.6	
